Screening data as filed in PubChem BioAssay.
CHX counter: Cycloheximide Counterscreen for Small Molecule Inhibitors of Shiga Toxin. cell reporter, cycloheximide protein synthesis inhibition counterscreen. max response, %. 12% of 300,000 active. AID 2314, 2010; in the data active means max response mostly above about 13%, no sharp cut-off; inactive means mostly below about 14%; further: read at 38.3 µM for the half of the compounds with a filed dose; 0% is about no effect
Pf growth 48h: Primary qHTS for delayed death inhibitors of the malarial parasite plastid, 48 hour incubation; AID 504832, 2011; 5.9% of 310,000 active; Potency, µM (doses to about 28.7 µM), without a hit: at the highest dose activity change, negative = inhibition, usual class: inhibitors; P. falciparum luciferase growth in erythrocytes, 48 h; further: potency means the concentration at half of the fitted maximal effect; on the % scale 0 is the no-effect control and ±100 the full control effect
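Erythrocytes infected with P. falciparum carrying an integrated firefly luciferase reporter (2% hematocrit, 0.1% parasitemia final) were exposed to compounds in RPMI 1640 with 0.5% Albumax at 37 C, 5% CO2. Growth inhibition was scored as reduced luminescence.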
Pf growth 96h: Primary qHTS for delayed death inhibitors of the malarial parasite plastid, 96 hour incubation | P. falciparum luciferase reporter growth, 96 h | 6.9% of 320,000 active | Potency, µM (series often up to 28.7 µM), for the others: at the top dose activity change, negative = inhibition, usual class: inhibitors; further: potency means the concentration at half of the fitted maximal effect; on the % scale 0 is the no-effect control and ±100 the full control effect
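Two parasite generations (96 h, 37 C, 5% CO2) of compound exposure in infected erythrocytes (0.05% parasitemia, 2% hematocrit). Luciferase-reporter P. falciparum; decreased luminescence indicates inhibited growth, aimed at apicoplast-acting delayed death.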
HCMV antiviral: qHTS Assay for inhibitors of the human cytomegalovirus (HCMV). HFF cells, HCMV-luciferase reporter, 72 h; active compounds read low. activity change, negative = inhibition, % at 57.5 µM. 4.5% of 410,000 active. AID 1259415, 2018; in the data active means activity change below about -60%; inconclusive means no clear call, values can overlap the other calls; inactive means above about -39%; further: on the % scale 0 is the no-effect control and ±100 the full control effect
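Two-dose cell screen: HFF monolayers treated with compounds and infected with luciferase-expressing HCMV at 1 PFU/cell, 72 h at 37C, then lysed for luciferase measurement.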
Shiga inhibitor: A qHTS for Small Molecule Inhibitors of Shiga Toxin; 9.2% of 290,000 active; inhibition, % at 38.7 µM; Vero cells, Shiga toxin protein synthesis inhibition reporter; in the data active means inhibition mostly above about 28%, no sharp cut-off; inactive means mostly below about 43%; further: 0% is about no effect
Active calls of the source: *; ? = inconclusive; · = not tested or not shown; ! = not active in a repeat; [ ] = remark or other dose. Rows were chosen to be rich in hits. Some 20% of all compounds tested hit in one or more screens of this group. Unless noted, the call rests on the fitted dose curve; in most records, active means well fitted inhibition curve with a large enough effect; inconclusive means small, poorly fitted or top-dose-only effect, or another doubt; inactive means no such curve, though single readings can be large or run the other way.

SMILES | CHX counter | Pf growth 48h | Pf growth 96h | HCMV antiviral | Shiga inhibitor
N#Cc1c(-c2ccc(C(F)(F)F)cc2)cc(-c2ccccc2)[nH]c1=S | -1 | 1% | ? | -60* | 8
Cc1cc(N/N=C/c2ccc(O)cc2O)nc(N2CCOCC2)n1 | 10 | ? | ? | -6 | 19
Cc1snc(SCC(=O)N/N=C(\N)COc2cccc(C(F)(F)F)c2)c1C#N | -5 | 46% | 40% | 3 | -14
O=C(COc1ccc(S(=O)(=O)NC2CCCCC2)cc1Cl)NCc1ccc2c(c1)OCO2 | -5 | -8% | · | -12 | 2
Cc1nnc(SCc2cccc([N+](=O)[O-])c2)[nH]c1=O | -2 | 16% | 28% | -81* | 23
C=Cc1ccc(Cn2c(C)c(C(=O)NCc3cccc(C(F)(F)F)c3)sc2=O)cc1 | · | · | · | 2 | ·
CC(C)(C)C(=O)/C(=C\c1ccc([N+](=O)[O-])cc1)n1cncn1 | -11 | 12µM* | ? | · | -20
CCS(=O)(=O)N1CCc2cc(C(=O)NCc3ccccc3)ccc21 | · | · | · | 6 | ·
Cc1ccc(S(=O)(=O)Nc2c(Cl)c(Cl)c(O)c3ccccc23)cc1 | 34* | -21% | ? | · | 47*
O=C(CSc1cccc2cccnc12)Nc1cccc(S(=O)(=O)N2CCOCC2)c1 | -1 | ? | ? | -33 | -7
C/C(=N\NC(=S)NC1CCCCC1)c1ccc(OC(F)F)cc1OC(F)F | 16 | ? | ? | -28 | 35
CCOc1cc(N2CCOCC2)c(OCC)cc1NC(=O)c1cc(C)cc(C)c1 | 1 | 13µM* | ? | -25 | -10
CCc1ccc(/C=C2/SC(N3CCOCC3)=NC2=O)cc1 | 11 | ? | 2% | ? | 26
CC(C)CC(=O)N1CCN(c2ccc([N+](=O)[O-])cc2Cl)CC1 | 11 | 1% | 38% | -36 | -6
O=C(NNc1ccccc1Br)C(O)(c1cccc(C(F)(F)F)c1)c1cccc(C(F)(F)F)c1 | -3 | 2.6µM* | 2.3µM* | -99* | -4
CS(=O)(=O)N1CCc2cc(C(=O)N3CCN(c4ccccc4F)CC3)ccc21 | 5 | 20% | 26% | -7 | 5
C=CCn1c(C)cc(C(=O)CSc2nnc(Cc3ccccc3)o2)c1C | 31* | 7% | ? | -16 | 53
CCCCNC(=O)CCCn1c(=O)c2ccccc2n(CC(=O)Nc2ccccc2OCC)c1=O | · | · | · | 10 | ·
Cc1ccc2c(CC(=O)NNC(=O)c3ccncc3)coc2c1 | · | 1% | 35% | -37 | ·
O=C(N/N=C/C1CC2CCC1C2)c1ccc2c(c1)OCO2 (configuration not stated) | 41* | 14% | 18% | 3 | 39*
Cc1ccc(O)c(C(=O)c2cnc3c(c2)COc2ccc(C)cc2-3)c1 | 0 | 13µM* | ? | -27 | -3
CC1CCCCN1C(=O)COC(=O)c1n[nH]c2ccccc12 (configuration not stated) | 58* | · | 183% | 20 | 57
